IL1B secr inh – qHTS for Inhibitors of Inflammasome Signaling: IL-1-beta AlphaLISA Primary Screen. THP-1 LPS/ATP IL-1B secretion, AlphaLISA, 16 h; active compounds read low. hit rate 4.7% among 360,000. activity change, % at 57.5 µM; in the data active means activity change below about -50%; inconclusive means mostly about -30% to -49%
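THP-1 cells pretreated 1 hr with compounds (up to 57.5 uM final), then stimulated with LPS (250 ng/mL final) plus ATP (1.25 mM final); secreted IL-1B measured by AlphaLISA after 16 hr, decreased signal indicating inhibition.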
D3 ag – qHTS of D3 Dopamine Receptor Agonist: qHTS | D(3) dopamine receptor (Homo sapiens), P35462 | D3R DiscoveRx beta-arrestin cells, luminescence, 90 min | max activation, % | hit rate 0.58% among 410,000; in the data active means max activation above about 30%
Target sequence (P35462 whole entry, looked up): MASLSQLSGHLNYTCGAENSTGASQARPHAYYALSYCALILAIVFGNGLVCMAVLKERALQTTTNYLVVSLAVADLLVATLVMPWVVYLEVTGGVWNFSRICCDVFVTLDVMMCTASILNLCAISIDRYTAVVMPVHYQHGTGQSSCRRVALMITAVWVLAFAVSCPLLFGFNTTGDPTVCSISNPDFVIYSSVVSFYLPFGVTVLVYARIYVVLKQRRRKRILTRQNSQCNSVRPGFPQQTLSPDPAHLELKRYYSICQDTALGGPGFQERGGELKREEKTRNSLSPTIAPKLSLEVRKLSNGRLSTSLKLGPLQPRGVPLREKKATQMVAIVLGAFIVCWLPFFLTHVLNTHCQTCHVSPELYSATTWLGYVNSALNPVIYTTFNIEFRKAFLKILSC
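Agonist mode: compounds and dopamine controls were applied to plated cells for 90 min at 37 degrees C after an overnight attachment at 1500 cells/well. Luminescent read-out followed 30 - 60 minutes at room temperature with DiscoveRx detection reagent.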
ATXN2 expr inh – Primary qHTS for Inhibitors of ATXN expression; Potency, µM (doses to about 57 µM), usual class: inhibitors; AID 1745845, 2022; HEK-293 ATXN2-luciferase reporter, luminescence, 24 h; hit rate 0.72% among 360,000; further: nearly all actives have a fitted effect of over 55% in size
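ATXN2-luciferase reporter cells (luciferase flanked by upstream and downstream ATXN2 gene portions) were treated 24 h at 37 °C with compounds at up to 57 uM. SteadyGlo luminescence gave expression; GF-AFC fluorescence gave viability.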
D3 antag – qHTS of D3 Dopamine Receptor Antagonist: qHTS. D(3) dopamine receptor (Homo sapiens), P35462. D3R cells, DiscoveRx beta-arrestin luminescence, antagonist mode; active compounds read low. max response, negative = inhibition, %. hit rate 2.5% among 360,000. AID 652054, 2013; in the data active means max response below about -50%; inconclusive means no clear call, values can overlap the other calls
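Cells expressing the human receptor were seeded at 1500 cells/well, incubated overnight at 37 degrees C in 5% CO2, then exposed to library compounds with dopamine controls for 90 minutes at 37 degrees C before luminescent detection.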
Integrin act MD – qHTS for Activators of Integrin-Mediated Alleviation for Muscular Dystrophy; alpha7betagal myoblasts, beta-gal FDG fluorescence, 48 h; Potency, µM (top dose mostly 38.3 µM), usual class: activators; hit rate 0.064% among 350,000; further: nearly all actives have a fitted effect of over 60% in size
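Alpha7betagal+/- myoblasts (passage 13) were plated 16-24 hr, then exposed to compounds (1:260 dilution of DMSO stock) for 48 hours at 37C. After MPER lysis, β-galactosidase reporter activity was read as FDG fluorescence (ex 480/em 540) after 30 minutes.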
ATXN viability – Viability Counterscreen for Primary qHTS for Inhibitors of ATXN expression | hit rate 0.49% among 400,000 | AID 651635, 2014 | Potency, µM (top dose mostly 56.7 µM), usual class: cytotoxic | S2 cells (HEK-293 line with an ATXN2-luciferase reporter) viability, CellTiter-Fluor protease fluorescence, 24 h; further: nearly all actives have a fitted effect of over 40% in size
Hits are given with their value; – = inactive; ? = inconclusive; · = not tested or not shown; [ ] = dose if it differs, or a comment. Rows were chosen to be rich in hits. Some 7% of all compounds tested hit in one or more screens of this group. Unless noted, the call rests on the fitted dose curve; in most records, active means well fitted curve in the direction sought with a large enough effect; inconclusive means small, poorly fitted or top-dose-only effect, or another doubt; inactive means no such curve, though single readings can be large; an effect the other way counts as inactive or inconclusive.

SMILES | IL1B secr inh | D3 ag | ATXN2 expr inh | D3 antag | Integrin act MD | ATXN viability
COc1ccc(Br)cc1/C=N/Nc1cccc(C(=O)O)c1 | – | – | – | – | – | –
CCOC(=O)c1ccc(NC(=O)c2ccc(C)c(S(=O)(=O)N3CCOCC3)c2)cc1 | – | – | 25µM | – | – | 28µM
O=C(c1cc(S(=O)(=O)N2CCC3(CC2)OCCO3)ccc1F)N1CCCCC1 | -59.6 | – | –[11.3 µM] | – | – | –
O=C(NCCC1=CCCCC1)C(=O)NCC(c1ccco1)N1CCN(c2ccc(F)cc2)CC1 (stereo not drawn) | – | – | – | -66.5 | – | ?
CCOC(=O)CC(NC(=O)c1cccs1)c1ccc(OCC)cc1 (stereo not drawn) | – | – | – | – | – | –
Cc1csc(NC(=O)CSc2ncnc3ccccc23)n1 | -89 | – | – | – | – | ?
Cc1ccc(C)c(NS(=O)(=O)c2ccc(OCC(=O)NCc3ccco3)cc2)c1 | – | – | – | – | – | –
COC(=O)c1ccccc1NC(=O)CN1CCN(C23CC4CC(CC(C4)C2)C3)CC1 | – | – | – | -76 | – | –
Cc1ccc(S(=O)(=O)CCC(=O)Nc2nnc(-c3cccs3)o2)cc1 | -61.3 | – | – | – | – | –
O=C(CCN1CCc2ccccc2C1)Nc1ccccc1F | – | – | – | -78 | – | –
N=c1c(S(=O)(=O)c2ccc(Br)cc2)cc2c(=O)n3ccccc3nc2n1CCN1CCOCC1 | – | – | · | – | – | –
COc1cc(C(O)c2nc(-c3ccc(N(C)C)cc3)cs2)ccc1F (stereo not drawn) | -62 | – | – | – | · | –
N#CCc1nnc2n1-c1ccccc1CCC2 | – | – | – | – | – | –
COCCNC(=S)N/N=C(\C)c1ccc(OC)cc1 | – | – | – | – | – | –
O=C(Nc1ccccc1F)C(Cc1ccccc1)n1cccc1 (stereo not drawn) | · | – | · | · | · | ·
c1ccc(COc2ncnc3c2ncn3CCCNC2CCN(Cc3ccccc3)CC2)cc1 | ? | – | 25.1µM | – | – | ·
NC(N)=NCC(O)CN(c1ccccc1)c1ccccc1 (stereo not drawn) | -82.0 | – | – | – | – | –
CC(Nc1nc(-c2ccccc2F)nc2ccccc12)c1ccccc1 (stereo not drawn) | -90 | – | – | – | – | –
COc1ccccc1CNc1nc(NCc2ccc(C)cc2C)c2sccc2n1 | -79.6 | – | ? | – | · | ?
CCOC(=O)c1nn(-c2ccc3c(c2)OCO3)cc1O | – | – | – | – | – | –
COCCNC(=S)N/N=C(\C)c1ccc(C)c([N+](=O)[O-])c1 | -65 | – | – | – | – | –
Cc1ccc(C(=O)Nc2cccc(C(F)(F)F)c2)cc1Nc1ccccn1 | – | – | ? | – | – | 32µM
COc1cc(OC)cc(C(=O)N[C@H](C(=O)Nc2ccc(NC(C)=O)cc2)C(C)C)c1 | – | – | – | – | ? | –
Cc1ccnc2nc(C(=O)OCC(=O)NC3CCCC(C)C3C)nn12 (stereo not drawn) | – | – | – | – | – | –
Cc1ccc(/C=C/C(=O)N2CCN(c3ccc(F)cc3)CC2)o1 | – | – | – | – | – | –
SMILES | IL1B secr inh | D3 ag | ATXN2 expr inh | D3 antag | Integrin act MD | ATXN viability
C[C@@H]1[C@@H](Sc2ccccc2)CC(=O)O[C@@H]1c1ccc(-c2ccccc2)cc1 | -101.7 | – | 17.8µM | – | – | 22.4µM
c1ccc(CNc2nc(NCc3ccccc3)c3sccc3n2)cc1 | -72.9 | – | – | – | · | ?
CNS(=O)(=O)c1cc(C(=O)O)ccc1OC | – | – | – | – | – | –
Cc1ccc(CNC(=O)CSc2nc(=O)n(Cc3ccco3)c3c2CCC3)cc1 | · | – | – | · | · | –
CCCCCCN(C(=O)CCl)c1ccccc1 | -67 | – | · | – | – | ?
COc1ccc(C(c2nnnn2C(C)(C)C)N2CCN(C/C=C/c3ccccc3)CC2)cc1 (stereo not drawn) | – | – | – | -67 | · | ?
CCCNC(=O)N1CCC(C(=O)c2ccc(F)cc2)CC1 | – | – | – | – | – | –
CC(=O)c1ccc(OC2(C)CCN(Cc3ccc(C)cc3)C2)cc1 (stereo not drawn) | – | – | – | -102 | · | –
O=C(NC1CC1)c1c(O)c2ccccc2[nH]c1=O | -61.3 | – | – | – | – | –
Cc1cc(/C=N/O)c(C)n1-c1ccc(Br)cc1 | – | – | – | – | – | –
COc1ccccc1N1CCN(C(=O)c2ccc(CN3CCOCC3)cc2)CC1 | – | – | · | – | – | –
CC(=O)C12OC1CC1C3CCC4=CC(=O)CCC4(C)C3CCC12C (stereo not drawn) | ? | – | – | – | – | –
COc1ccc(C(=O)CSc2nnc3n2CCCN3C(=O)Nc2ccccc2)cc1 | – | – | – | – | – | –
Cc1ccc(C)c(NC(=O)CSc2nncn2C)c1 | – | – | · | – | – | –
Cc1cccc(CN2CCc3c([nH]c4ccccc34)C2)c1 | ? | – | – | -90 | – | –
N#C/C(=C\Nc1ccccc1O)c1nc2ccccc2o1 | -70 | – | – | – | – | ?
O=C(c1cccs1)N1C[C@@H](O)[C@H](n2cc(C3CC3)nn2)C[C@@H]1c1ccccc1 | – | – | – | – | – | –
O=C(CCCN1C(=O)c2cccc3cccc(c23)C1=O)Nc1nccs1 | – | – | – | – | – | –
CCCCC(=O)N/N=C/c1ccc(-c2ccc([N+](=O)[O-])cc2)o1 | – | – | – | – | ? | ·
O=C(/C=C/c1ccco1)N1CCc2ccccc21 | – | – | – | – | – | –
O=C(On1c(-c2ccccc2)nc2ccccc2c1=O)c1ccco1 | – | – | ? | – | – | ?
CCCCCOc1ccc(C(=O)N(Cc2ccco2)C2CCS(=O)(=O)C2)cc1 (stereo not drawn) | – | 30.2 | – | – | – | –
COc1ccc(C2=NN(C(=O)c3ccccc3)C(c3ccc(OC)c(OC)c3)C2)cc1OC (stereo not drawn) | ? | – | – | – | – | –
Cc1ccccc1OCC(O)Cn1c2ccccc2c2ccccc21 (stereo not drawn) | -85 | 46 | – | – | – | –
CCN(c1cccc(C)c1)S(=O)(=O)c1c(C)nc2sc(C)cn2c1=O | · | – | · | · | · | ·
CC(=O)Nc1cc(C(=O)OCC(=O)c2ccc(Cl)cc2Cl)ccc1C | – | – | – | – | – | –
